In PubChem BioAssay (NCI):
About 83,000 compounds went through this panel and 20% of them were active in at least one assay; those are over-represented in the sample as a whole.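 Note: values are percent growth. 100 is the growth of untreated cells, values between 100 and 0 indicate rising inhibition; between -100 and 0 indicates cell death.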 Activity calls are given as the source filed them. The calls were made as follows: active = growth percent below 10; inactive = the rest.

Legend:
Test in all cases: NCI-60 one-dose screen, 48 h (100 = growth as untreated, 0 = no growth, -100 = all killed)
Details in all cases: 10 µM unless noted
[1] = tested on: NCI-H23 lung
[2] = tested on: NCI-H226 lung
[3] = tested on: NCI-H322M lung
[4] = tested on: HOP-62 NSCLC
[5] = tested on: NCI-H460 lung
[6] = tested on: HOP-92 NSCLC
[7] = tested on: NCI-H522 lung
[8] = tested on: A549/ATCC NSCLC
[9] = tested on: 786-0 renal
[10] = tested on: COLO 205 colon

Measured: growth

O=C(O)c1cn(C2CC2)c2cc(N3CCN(C(=O)C[n+]4cccc5ccccc54)CC3)c(F)cc2c1=O
inactive: [1] 84.4% | [2] 101% | [3] 102% | [4] 98.9% | [5] 96.6% | [6] 95.5% | [8] 98.7% | [9] 48.5% | [10] 34.5%
active: [7] -90%

COc1cc(OC)c(/C=C/C(=O)c2ccc(Nc3ncnc4ccccc34)cc2)c(OC)c1
active: [2] -17.3% | [4] -54.5% | [5] -23.1% | [6] -16.4% | [7] -51.4% | [9] -13.2% | [10] 6.02%
inactive: [1] 17% | [3] 11.5% | [8] 12.2%

COc1ccc(C2CC(c3cccc(Nc4ccncc4)c3)=NN2c2ccc(Cl)cc2)cc1 (configuration not stated)
inactive: [1] 83% | [2] 88.8% | [3] 73.7% | [4] 25.3% | [6] 51.5% | [8] 35.9% | [9] 102%
active: [7] -23% | [10] -65.9%

O=c1[nH]c(=O)[nH]c(=S)[nH]1
inactive: [1] 98.5% | [2] 97.9% | [3] 95.6% | [4] 102% | [6] 101% | [7] 94.6% | [8] 99.7% | [9] 102% | [10] 103%

CCOc1cc(CNc2ccc(N3CCOCC3)c(C(=O)O)c2)ccc1OC
inactive: [1] 100% | [2] 93.4% | [3] 94.8% | [4] 103% | [6] 110% | [7] 99.3% | [8] 93% | [9] 112% | [10] 104%

O=C(Nc1cccc(Cl)c1)Oc1c(Br)c(Br)c(Br)c(Br)c1Br
inactive: [1] 91% | [2] 81.3% | [3] 107% | [4] 56.1% | [6] 66.5% | [7] 58.8% | [8] 73.7% | [9] 93.8% | [10] 100%

CC(N)C(=O)NNc1n[nH]c(=S)n1N (configuration not stated)
inactive: [1] 100% | [2] 97.1% | [3] 92% | [4] 106% | [6] 94.6% | [7] 98% | [8] 102% | [9] 95.8% | [10] 111%

ClCC1(Cn2cnc3c(Cl)nc(Cl)nc32)COC1
inactive: [1] 69.1% | [2] 87.7% | [3] 100% | [4] 103% | [6] 73.1% | [7] 71.9% | [8] 57.5% | [9] 88.4% | [10] 80.2%

Cc1ccc(C2CC(c3cccc(Nc4ccncc4)c3)=NN2c2ccccc2)cc1 (configuration not stated)
inactive: [2] 28.9% | [9] 22.1%
active: [1] -69.3% | [3] -87.4% | [4] -67% | [6] -90.7% | [7] -65.1% | [8] -60.2% | [10] -69%

Cc1ccc(C(=O)Nc2ccccc2C(=O)N/N=C(\c2ccccc2)c2ccccn2)cc1
inactive: [1] 32.6% | [2] 30.3% | [3] 33.4% | [4] 14.5% | [6] 52.7% | [7] 24.1% | [8] 17.2% | [10] 14.1%
active: [9] -17.1%

CCOc1ccc(/C=N/Nc2cc(C)nc3ccc(Cl)cc23)cc1
inactive: [1] 78.9% | [2] 79.5% | [3] 66.9% | [4] 94.4% | [6] 50.5% | [7] 58.4% | [8] 59.9% | [9] 33.2% | [10] 21%

O=C(/C=C/c1ccc[nH]1)c1ccc(-n2ccc(C(F)(F)F)n2)cc1
active: [7] -6.16%
inactive: [1] 90.1% | [2] 91.5% | [3] 72.4% | [4] 104% | [6] 96.3% | [8] 50.6% | [9] 45.4% | [10] 122%

O=C(Nc1ccccc1)Oc1ccccc1-c1ccccc1
inactive: [1] 97.7% | [2] 93.3% | [3] 105% | [4] 74.9% | [6] 94.7% | [7] 83.7% | [8] 73.8% | [9] 93.5% | [10] 96%

CN1CCN(C(=O)[C@]2(C)CC[C@]3(C)CC[C@]4(C)C(=CC(=O)[C@@H]5[C@@]6(C)CCC(=O)NC(C)(C)[C@@H]6CC[C@]54C)[C@@H]3C2)CC1
inactive: [1] 100% | [2] 91.8% | [3] 107% | [4] 89.2% | [6] 64.7% | [7] 90.6% | [8] 94.4% | [9] 93.5% | [10] 110%

COc1ccc(NC(=O)c2sc3nc(C)c(C(O)c4ccc(OC)cc4)cc3c2N)cc1 (configuration not stated)
active: [7] 5.14% | [10] -6.28%
inactive: [1] 36.2% | [2] 63.5% | [3] 51.3% | [4] 31.8% | [6] 57.6% | [8] 23% | [9] 53.3%
